Targets with a hit are over-represented here; the source holds about 7,900 in all. About 0.6% of all pairs of compound and target were hits.
compound: C1CN(CCC1(CC2=CC=C(C=C2)Cl)N)C3=NC=NC4=C3C=CN4; assay: log2 fold change, soluble protein after heating vs DMSO (PISA); higher = thermal stabilisation; K562 cells, 10 uM, 30 min; active = over 0.2 and 3.5 SD of the protein, either way, in both replicates (recomputed)
Method in brief: (§1)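 Aliquots of K562 cells (2×10^6 cells/mL) treated with 10 μM compound for 30 min were heated for 3 min over 48°C-58°C. After pooling and extraction in PBS with 0.5% NP-40 at 4°C, soluble protein from a 21,000xg, 90 min spin was quantified by TMTpro 16plex LC-MS/MS with channel sums equalised. Thermal stability is expressed against control samples, from duplicates, as a log2 fold change.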

Sequence of UniProt P21333 (P21333 whole entry, looked up): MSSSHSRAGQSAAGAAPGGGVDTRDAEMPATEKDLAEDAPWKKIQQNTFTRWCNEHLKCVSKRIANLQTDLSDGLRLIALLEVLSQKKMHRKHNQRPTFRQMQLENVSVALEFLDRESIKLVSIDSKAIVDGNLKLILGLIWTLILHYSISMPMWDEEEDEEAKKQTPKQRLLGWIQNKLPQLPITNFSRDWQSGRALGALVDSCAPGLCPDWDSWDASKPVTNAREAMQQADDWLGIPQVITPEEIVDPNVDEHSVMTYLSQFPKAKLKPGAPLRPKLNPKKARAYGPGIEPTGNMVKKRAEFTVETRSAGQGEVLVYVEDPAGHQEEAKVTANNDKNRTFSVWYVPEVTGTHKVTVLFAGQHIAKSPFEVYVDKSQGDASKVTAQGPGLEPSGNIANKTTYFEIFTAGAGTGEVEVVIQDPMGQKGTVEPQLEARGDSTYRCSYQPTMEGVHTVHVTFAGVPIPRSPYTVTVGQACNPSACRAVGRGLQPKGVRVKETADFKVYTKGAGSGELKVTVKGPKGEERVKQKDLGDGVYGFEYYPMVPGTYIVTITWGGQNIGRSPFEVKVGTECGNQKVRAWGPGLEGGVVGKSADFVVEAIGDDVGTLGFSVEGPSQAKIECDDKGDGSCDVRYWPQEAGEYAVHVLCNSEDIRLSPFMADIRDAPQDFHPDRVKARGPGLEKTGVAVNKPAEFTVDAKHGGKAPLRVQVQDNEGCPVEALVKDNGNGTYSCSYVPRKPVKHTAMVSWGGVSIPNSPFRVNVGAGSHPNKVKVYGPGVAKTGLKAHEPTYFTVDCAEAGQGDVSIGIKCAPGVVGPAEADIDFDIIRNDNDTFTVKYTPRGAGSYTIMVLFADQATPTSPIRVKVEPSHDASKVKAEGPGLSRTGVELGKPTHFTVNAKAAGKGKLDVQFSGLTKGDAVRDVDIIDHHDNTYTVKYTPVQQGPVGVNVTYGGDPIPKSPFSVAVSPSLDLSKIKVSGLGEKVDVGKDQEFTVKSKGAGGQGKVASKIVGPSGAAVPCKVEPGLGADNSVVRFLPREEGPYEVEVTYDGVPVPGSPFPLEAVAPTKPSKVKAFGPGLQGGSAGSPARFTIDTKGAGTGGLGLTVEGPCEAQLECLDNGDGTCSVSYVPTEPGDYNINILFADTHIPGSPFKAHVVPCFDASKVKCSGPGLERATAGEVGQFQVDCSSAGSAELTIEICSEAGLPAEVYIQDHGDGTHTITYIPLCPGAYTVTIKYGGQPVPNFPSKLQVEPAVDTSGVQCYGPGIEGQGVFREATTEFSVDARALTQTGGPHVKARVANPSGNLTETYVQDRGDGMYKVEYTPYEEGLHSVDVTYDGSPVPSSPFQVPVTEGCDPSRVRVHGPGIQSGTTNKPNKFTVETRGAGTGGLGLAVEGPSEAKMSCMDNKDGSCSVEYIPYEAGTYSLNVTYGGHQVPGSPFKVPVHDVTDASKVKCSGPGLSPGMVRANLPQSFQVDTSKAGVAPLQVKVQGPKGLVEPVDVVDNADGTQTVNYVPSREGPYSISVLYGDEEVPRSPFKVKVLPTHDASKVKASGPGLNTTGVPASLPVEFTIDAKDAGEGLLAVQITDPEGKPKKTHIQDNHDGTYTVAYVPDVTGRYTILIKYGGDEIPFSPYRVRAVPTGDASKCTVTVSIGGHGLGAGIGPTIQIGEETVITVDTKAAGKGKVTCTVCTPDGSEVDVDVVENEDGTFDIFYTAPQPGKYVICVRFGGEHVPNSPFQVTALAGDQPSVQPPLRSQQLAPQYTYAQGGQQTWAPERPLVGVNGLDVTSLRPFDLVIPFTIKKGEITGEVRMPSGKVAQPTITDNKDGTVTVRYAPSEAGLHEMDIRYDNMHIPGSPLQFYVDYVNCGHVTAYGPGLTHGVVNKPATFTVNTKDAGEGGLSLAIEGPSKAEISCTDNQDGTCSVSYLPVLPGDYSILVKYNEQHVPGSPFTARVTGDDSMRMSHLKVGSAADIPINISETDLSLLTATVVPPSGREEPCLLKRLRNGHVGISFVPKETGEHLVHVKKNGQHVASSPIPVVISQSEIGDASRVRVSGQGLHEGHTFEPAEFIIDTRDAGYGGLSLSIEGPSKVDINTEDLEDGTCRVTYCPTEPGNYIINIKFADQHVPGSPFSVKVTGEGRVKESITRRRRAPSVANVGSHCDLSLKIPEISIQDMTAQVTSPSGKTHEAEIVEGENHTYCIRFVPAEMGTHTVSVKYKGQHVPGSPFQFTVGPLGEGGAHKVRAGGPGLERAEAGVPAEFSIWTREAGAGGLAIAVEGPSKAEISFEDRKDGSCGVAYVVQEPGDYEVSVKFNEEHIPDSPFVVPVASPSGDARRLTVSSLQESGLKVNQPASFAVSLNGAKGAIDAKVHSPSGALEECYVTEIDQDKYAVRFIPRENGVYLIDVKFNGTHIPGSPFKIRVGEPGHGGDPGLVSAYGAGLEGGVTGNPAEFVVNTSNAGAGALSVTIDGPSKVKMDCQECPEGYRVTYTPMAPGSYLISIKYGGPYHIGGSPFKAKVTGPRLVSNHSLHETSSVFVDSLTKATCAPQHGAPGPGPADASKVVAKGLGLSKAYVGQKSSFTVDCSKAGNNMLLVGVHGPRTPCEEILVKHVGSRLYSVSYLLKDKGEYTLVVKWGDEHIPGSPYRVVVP
Sequence of UniProt P36969 (P36969 whole entry, looked up): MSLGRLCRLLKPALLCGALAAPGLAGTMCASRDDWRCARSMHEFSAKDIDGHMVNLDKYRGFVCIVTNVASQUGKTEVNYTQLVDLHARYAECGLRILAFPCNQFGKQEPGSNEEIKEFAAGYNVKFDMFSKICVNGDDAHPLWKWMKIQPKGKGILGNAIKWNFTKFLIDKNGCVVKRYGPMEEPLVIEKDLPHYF
Sequence of UniProt Q00688 (Q00688 whole entry, looked up): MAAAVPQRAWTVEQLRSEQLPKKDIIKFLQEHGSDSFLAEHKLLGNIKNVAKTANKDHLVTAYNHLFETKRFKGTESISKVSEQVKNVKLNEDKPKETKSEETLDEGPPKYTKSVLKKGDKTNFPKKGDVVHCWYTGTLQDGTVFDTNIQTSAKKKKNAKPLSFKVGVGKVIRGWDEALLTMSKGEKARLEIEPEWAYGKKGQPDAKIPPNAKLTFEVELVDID
Sequence of UniProt O60725 (O60725 whole entry, looked up): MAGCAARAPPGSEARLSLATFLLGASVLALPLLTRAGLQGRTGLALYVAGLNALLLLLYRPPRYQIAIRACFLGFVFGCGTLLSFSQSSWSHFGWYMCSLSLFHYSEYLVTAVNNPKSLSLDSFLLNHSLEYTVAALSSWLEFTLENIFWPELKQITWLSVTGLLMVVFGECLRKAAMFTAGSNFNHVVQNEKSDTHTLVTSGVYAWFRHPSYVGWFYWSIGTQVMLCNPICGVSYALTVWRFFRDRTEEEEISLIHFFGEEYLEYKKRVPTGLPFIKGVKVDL
Sequence of UniProt O15117 (O15117 whole entry, looked up): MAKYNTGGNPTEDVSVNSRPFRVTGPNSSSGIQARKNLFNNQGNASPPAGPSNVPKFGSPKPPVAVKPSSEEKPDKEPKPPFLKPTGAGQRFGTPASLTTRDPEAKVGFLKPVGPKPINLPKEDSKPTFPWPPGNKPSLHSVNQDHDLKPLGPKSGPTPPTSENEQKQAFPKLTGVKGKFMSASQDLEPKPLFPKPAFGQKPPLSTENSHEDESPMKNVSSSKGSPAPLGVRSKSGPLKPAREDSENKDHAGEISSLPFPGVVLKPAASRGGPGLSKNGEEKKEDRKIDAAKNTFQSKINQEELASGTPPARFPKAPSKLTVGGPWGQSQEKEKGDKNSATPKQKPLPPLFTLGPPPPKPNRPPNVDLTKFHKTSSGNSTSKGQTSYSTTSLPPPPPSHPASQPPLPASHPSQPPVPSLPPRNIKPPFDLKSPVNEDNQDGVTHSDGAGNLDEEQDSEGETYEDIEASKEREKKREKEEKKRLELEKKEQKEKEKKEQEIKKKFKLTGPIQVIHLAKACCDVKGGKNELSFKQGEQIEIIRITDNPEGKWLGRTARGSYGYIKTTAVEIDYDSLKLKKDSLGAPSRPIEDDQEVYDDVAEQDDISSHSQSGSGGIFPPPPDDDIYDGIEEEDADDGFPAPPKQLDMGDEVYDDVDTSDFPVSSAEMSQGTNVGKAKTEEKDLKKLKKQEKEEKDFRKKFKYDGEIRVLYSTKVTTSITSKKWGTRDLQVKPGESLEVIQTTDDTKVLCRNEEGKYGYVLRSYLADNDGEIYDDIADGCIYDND
Sequence of UniProt P52655 (P52655 whole entry, looked up): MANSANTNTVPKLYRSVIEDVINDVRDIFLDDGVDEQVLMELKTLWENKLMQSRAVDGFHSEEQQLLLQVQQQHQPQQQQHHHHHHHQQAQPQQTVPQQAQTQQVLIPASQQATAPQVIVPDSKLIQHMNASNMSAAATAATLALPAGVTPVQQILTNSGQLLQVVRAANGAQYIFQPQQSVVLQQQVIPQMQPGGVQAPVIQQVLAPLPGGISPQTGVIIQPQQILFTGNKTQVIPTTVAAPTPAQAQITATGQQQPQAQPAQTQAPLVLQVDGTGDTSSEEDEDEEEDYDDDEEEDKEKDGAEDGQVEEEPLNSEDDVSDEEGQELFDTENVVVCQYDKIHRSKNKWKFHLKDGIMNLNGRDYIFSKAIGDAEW
Sequence of UniProt P49448 (P49448 whole entry, looked up): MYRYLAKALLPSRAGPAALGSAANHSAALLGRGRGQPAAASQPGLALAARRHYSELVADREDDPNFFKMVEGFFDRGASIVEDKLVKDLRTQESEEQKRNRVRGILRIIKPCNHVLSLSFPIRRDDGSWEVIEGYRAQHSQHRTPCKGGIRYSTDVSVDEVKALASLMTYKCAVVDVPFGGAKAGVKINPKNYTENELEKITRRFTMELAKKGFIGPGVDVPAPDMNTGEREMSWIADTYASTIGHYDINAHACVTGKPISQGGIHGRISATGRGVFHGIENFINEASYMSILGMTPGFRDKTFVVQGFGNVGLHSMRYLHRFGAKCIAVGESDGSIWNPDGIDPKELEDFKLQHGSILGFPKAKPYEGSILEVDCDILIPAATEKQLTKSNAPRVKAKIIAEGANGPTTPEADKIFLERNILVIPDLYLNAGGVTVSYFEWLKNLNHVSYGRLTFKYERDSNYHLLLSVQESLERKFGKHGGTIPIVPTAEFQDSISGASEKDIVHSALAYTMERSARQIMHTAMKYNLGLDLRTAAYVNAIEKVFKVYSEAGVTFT

log2 fold change, inactive:
FKBP3 (UniProt Q00688) -0.017, GPX4 (UniProt P36969) 0.058, HEXA (UniProt P06865) 0.007, HECTD1 (UniProt Q9ULT8) -0.204, GLUD2 (UniProt P49448) -0.009, GBF1 (UniProt Q92538) -0.052, HIKESHI (UniProt Q53FT3) 0.009, HBZ (UniProt P02008) 0.043, HIP1 (UniProt O00291) 0.09, HADHB (UniProt P55084) 0.158, GTPBP6 (UniProt O43824) 0.027, GOLPH3 (UniProt Q9H4A6) 0.043, GSTO1 (UniProt P78417) 0.008, GYG1 (UniProt P46976) -0.027, ICMT (UniProt O60725) -0.032, FANCD2 isoform 1 (UniProt Q9BXW9) 0.02, GMEB1 (UniProt Q9Y692) 0.036, GALNT2 (UniProt Q10471) 0.042, GCC2 (UniProt Q8IWJ2) -0.154, HAX1 (UniProt O00165) -0.078, GGT7 (UniProt Q9UJ14) 0.062, HDAC7 isoform 5 (UniProt Q8WUI4) 0.025, HSPA8 (UniProt E9PK54) -0.158, HIST2H3A (UniProt Q71DI3) -0.378, FLNA (UniProt P21333) -0.133, H2AFX (UniProt P16104) -0.319, GTF2A1 (UniProt P52655) 0.036, GATA1 (UniProt P15976) -0.004, GALNT1 (UniProt Q10472) 0.06, FMC1 (UniProt Q96HJ9) -0.042, GDE1 (UniProt Q9NZC3) 0.13, IDH3A (UniProt P50213) 0.028, FARS2 (UniProt O95363) -0.057, FYB1 isoform 3 (UniProt O15117) 0

compound: C1COCCN1CCN2C3=CC=CC=C3N=C2NC(=O)C4=CC(=CC=C4)[N+](=O)[O-] [IRAK-1-4 Inhibitor I]; assay: as above
Method in brief: as §1

log2 fold change, inactive:
FKBP3 (UniProt Q00688) 0.01, GPX4 (UniProt P36969) -0.026, HEXA (UniProt P06865) 0.013, HECTD1 (UniProt Q9ULT8) -0.076, GLUD2 (UniProt P49448) 0.025, GBF1 (UniProt Q92538) -0.033, HIKESHI (UniProt Q53FT3) 0.013, HBZ (UniProt P02008) 0.025, HIP1 (UniProt O00291) -0.002, HADHB (UniProt P55084) -0.025, GTPBP6 (UniProt O43824) -0.043, GOLPH3 (UniProt Q9H4A6) 0.033, GSTO1 (UniProt P78417) 0.073, GYG1 (UniProt P46976) -0.055, ICMT (UniProt O60725) 0.039, FANCD2 isoform 1 (UniProt Q9BXW9) -0.002, GMEB1 (UniProt Q9Y692) -0.033, GALNT2 (UniProt Q10471) 0.009, GCC2 (UniProt Q8IWJ2) -0.046, HAX1 (UniProt O00165) -0.017, GGT7 (UniProt Q9UJ14) 0.04, HDAC7 isoform 5 (UniProt Q8WUI4) 0.094, HSPA8 (UniProt E9PK54) -0.051, HIST2H3A (UniProt Q71DI3) -0.269, FLNA (UniProt P21333) -0.046, H2AFX (UniProt P16104) -0.049, GTF2A1 (UniProt P52655) 0.068, GATA1 (UniProt P15976) 0.038, GALNT1 (UniProt Q10472) -0.106, FMC1 (UniProt Q96HJ9) -0.06, GDE1 (UniProt Q9NZC3) -0.052, IDH3A (UniProt P50213) 0.033, FARS2 (UniProt O95363) 0, FYB1 isoform 3 (UniProt O15117) 0.009

compound: C=CC(=O)N1CCC[C@@H](n2nc(-c3ccc(Oc4ccccc4)cc3)c3c(N)ncnc32)C1 [ibrutinib]; assay: as above
Method in brief: as §1

log2 fold change, inactive:
FKBP3 (UniProt Q00688) 0.009, GPX4 (UniProt P36969) 0.065, HEXA (UniProt P06865) 0.004, HECTD1 (UniProt Q9ULT8) -0.027, GLUD2 (UniProt P49448) 0.045, GBF1 (UniProt Q92538) -0.049, HIKESHI (UniProt Q53FT3) -0.041, HBZ (UniProt P02008) -0.001, HIP1 (UniProt O00291) 0.083, HADHB (UniProt P55084) 0.074, GTPBP6 (UniProt O43824) -0.081, GOLPH3 (UniProt Q9H4A6) -0.035, GSTO1 (UniProt P78417) -0.029, GYG1 (UniProt P46976) 0.025, ICMT (UniProt O60725) 0.182, FANCD2 isoform 1 (UniProt Q9BXW9) 0.025, GMEB1 (UniProt Q9Y692) -0.031, GALNT2 (UniProt Q10471) -0.019, GCC2 (UniProt Q8IWJ2) -0.023, HAX1 (UniProt O00165) -0.036, GGT7 (UniProt Q9UJ14) 0.038, HDAC7 isoform 5 (UniProt Q8WUI4) -0.007, HSPA8 (UniProt E9PK54) -0.012, HIST2H3A (UniProt Q71DI3) 0.081, FLNA (UniProt P21333) -0.111, H2AFX (UniProt P16104) 0.077, GTF2A1 (UniProt P52655) 0.03, GATA1 (UniProt P15976) 0.015, GALNT1 (UniProt Q10472) 0.023, FMC1 (UniProt Q96HJ9) 0.008, GDE1 (UniProt Q9NZC3) 0.031, IDH3A (UniProt P50213) 0.021, FARS2 (UniProt O95363) -0.038, FYB1 isoform 3 (UniProt O15117) -0.012
